ELG1 repair inh – qHTS screen for small molecules that inhibit ELG1-dependent DNA repair in human embryonic kidney (HEK293T) cells expressing luciferase-tagged ELG1. HEK293T ELG1-luciferase reporter, luminescence, 16 h; DNA damage induced by 5-fluorouridine. Potency, µM (doses to about 46.1 µM), usual class: inhibitors. 2.3% of 330,000 active. AID 504467, 2011; note: nearly all actives have a fitted effect of over 55% in size
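In this reporter screen, reduction of luminescence relative to DMSO vehicle indicated activity. Compounds and 5-fluorouridine were added together to 2,000 cells per well, incubated for 16 hr at 37 °C, then developed with ONE-Glo.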
IL-2 act – qHTS of IL-2 Activators; IL-2 activation reporter assay, cell-based qHTS; stimulated with anti-CD3/CD4/CD28 beads; in transgenic mouse T cells; activation, % (series mostly up to about 46 µM); 0.065% of 360,000 active; in the data active = activation above about 50%; inconclusive = mostly about 30% to 49%
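Readout is EGFP and DsRed signal by fluorescent plate cytometry after 18 h at 37 degrees C. Transgenic mouse T cells (750/well) received compound for 60 min before bead stimulation (anti-CD3, anti-CD4, anti-CD28); memory T cells served as non-tolerant control.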
BRCA1 expr act – qHTS Assay to Identify Small Molecule Activators of BRCA1 Expression. MCF7-BRCA1-FFLuc reporter, luminescence, 48 h; response scale: scaled: vehicle 0%, 10 µM genistein 100%. Potency, µM (doses to about 46.1 µM), hits mostly activators. 1.1% of 380,000 active. AID 624202, 2012; note: nearly all actives have a fitted effect of over 80% in size
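MCF7-BRCA1-FFLuc cells, 2000/well in phenol-red-free MEM, attached 2 h then treated 48 h at 37 C. Luciferase luminescence read 15 min after reagent; normalized to genistein maximum activation (10microM) and DMSO, concentration-response fitted.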
Nrf2 activator – qHTS of Nrf2 Activators; AREc32 ARE-luciferase reporter (MCF7-derived line), luminescence, 24 h; Potency, µM (titrated, usually from 46.1 µM), most hits filed as activators; 0.31% of 410,000 active; note: nearly all actives have a fitted effect of over 65% in size
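ARE activation measured as luciferase luminescence (Steady-Glo, 30 min RT) in AREc32_Fluc cells after 24 hr compound exposure at 37 deg C, 5% CO2; cells seeded overnight at 1000/well in OPTI-MEM, 5% FBS.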
Large screens that a line does not name were inactive. In the library only some 3.1% were active in any assay of this set; here they are far more common. Unless noted, calls come from the whole dose curve; as a rule, active = well fitted curve in the direction sought with a large enough effect; inconclusive = small, poorly fitted or top-dose-only effect, or another doubt; inactive = no such curve, though single readings can be large; an effect the other way counts as inactive or inconclusive.

CCC(c1nnnn1Cc1ccco1)N(CCc1ccccc1)Cc1cc2cc(C)ccc2[nH]c1=O (configuration not stated)	ELG1 repair inh inconclusive
O=c1c(Br)c(N2CCCC2)cnn1-c1ccccc1	ELG1 repair inh inconclusive, BRCA1 expr act inconclusive
O=C(/C=C/c1ccc(Cl)cc1)NCc1cccs1	ELG1 repair inh inconclusive, BRCA1 expr act 11µM
CC(=O)Nc1ccc(C(=O)COC(=O)c2c(C)noc2C)c(F)c1	none
COc1ccc(C)cc1NC(=O)CSc1nnc(COc2ccccc2)n1Cc1ccco1	ELG1 repair inh 18µM
Clc1cccc(-c2csc(-c3nc(-c4ccc(Br)s4)cs3)n2)c1	none (no result: ELG1 repair inh, IL-2 act, BRCA1 expr act)
CCOc1cc(NC(=O)c2ccco2)c(OCC)cc1NC(=O)CCc1ccccc1OC	ELG1 repair inh 20.6µM
O=C(NCC1CCOCC1)c1ccc(-c2ccc(F)c(F)c2)c2ccoc12	none (no result: ELG1 repair inh)
CCOC(=O)c1ccc(CNCc2ccccc2)cc1	ELG1 repair inh inconclusive, BRCA1 expr act 11µM
O=C1C/C(=C\c2c(F)cccc2Cl)N2CCC1CC2	none
O=C1N/C(=N/N=C/c2ccco2)SC1Cc1ccccc1 (configuration not stated)	Nrf2 activator inconclusive
CN1CCN(/N=C/c2ccc(Br)cc2)CC1	ELG1 repair inh inconclusive, BRCA1 expr act 5.62µM
CC(C)C(=O)Nc1nnc(S(=O)(=O)N(C)Cc2ccc(F)cc2)s1	none (no result: ELG1 repair inh, IL-2 act, BRCA1 expr act)
O=C(Nc1ccc(Cl)cc1)c1sccc1-n1cccc1	Nrf2 activator 11µM
Cc1cc(C)nc(NC(=O)/C=C/c2ccccc2Cl)c1	ELG1 repair inh inconclusive, BRCA1 expr act 3.2µM, Nrf2 activator inconclusive
CC(C)N1C/C(=C/c2ccsc2)C(=O)/C(=C/c2ccsc2)C1	ELG1 repair inh 18µM, Nrf2 activator inconclusive
Clc1ncc(C#Cc2ccccc2)c2ncncc12	none (no result: ELG1 repair inh, IL-2 act, Nrf2 activator)
CCC1CCCCN1C(=O)CSc1nnc(-c2ccc(Cl)cc2)o1 (configuration not stated)	none
Nc1nn(-c2ccccc2)nc1C(=O)OCc1ccccc1Br	none (no result: ELG1 repair inh, IL-2 act)
CCCCN(CCCC)CCNC(=O)Cn1nc(CC)n2c(cc3sc(C)cc32)c1=O	none (no result: ELG1 repair inh, IL-2 act, BRCA1 expr act)
Cc1ccc(/C=C2\CCC(C3CCCC3)C2=O)cc1 (configuration not stated)	ELG1 repair inh inconclusive, BRCA1 expr act 13µM
CCCN(CCC)CCNC(=O)c1cc2c(=O)oc3ccc(C)cc3c2s1	none (no result: ELG1 repair inh, IL-2 act)
O=C(Nc1nnc(-c2cccnc2)o1)c1cccc([N+](=O)[O-])c1	ELG1 repair inh 18µM (no result: IL-2 act, BRCA1 expr act, Nrf2 activator)
COc1ccc(C(=O)C23CC4CC(C2)CC(C(=O)c2ccc(OC)cc2)(C4)C3)cc1	ELG1 repair inh 5.8µM
Cc1cc2ccccc2n2c(SCC(=O)Nc3ccc(S(=O)(=O)N4CCC(C)CC4)cc3)nnc12	ELG1 repair inh 26µM
C=CC[C@H](CC(=O)N(CCO)Cc1ccccc1)C(=O)N[C@@H](C)COC(=O)[C@H](CC=C)CC(=O)OC(C)(C)C	ELG1 repair inh 23.1µM
Cc1ccc(-c2nnc(N3CCN(c4ccccn4)CC3)c3ccccc23)cc1	ELG1 repair inh 16.4µM
CCOC(=O)N1CCN(C(=O)c2oc3ccc(S(=O)(=O)N4CC(C)CC(C)C4)cc3c2C)CC1 (configuration not stated)	ELG1 repair inh inconclusive
COCCCNC(=O)c1ccc(-n2c(-c3ccccc3)cc3c2CCCC3)cc1	Nrf2 activator 12.6µM (no result: ELG1 repair inh, IL-2 act, BRCA1 expr act)
CCc1ccc(NCc2cc3cc4c(cc3n(CC(=O)Nc3ccccc3Cl)c2=O)OCO4)cc1	none (no result: ELG1 repair inh, IL-2 act)
COc1cccc(CNc2nc3nc(C)c(Cl)c(C)n3n2)c1	ELG1 repair inh inconclusive, BRCA1 expr act 11µM
Cc1cc(C)c(C#N)c(OCC(=O)c2ccc(Br)cc2)n1	Nrf2 activator 6.3µM
CCn1c(SCC(=O)Nc2nc3ccc(OC)cc3s2)nc2c1c(=O)n(C)c(=O)n2C	ELG1 repair inh 13µM
O=C(/C=C\c1ccccc1[N+](=O)[O-])Nc1ccccc1	ELG1 repair inh inconclusive, Nrf2 activator 11µM
CC(=O)c1c(C)oc2c(Br)cc(NS(=O)(=O)c3ccc(Br)cc3)cc12	none (no result: ELG1 repair inh, IL-2 act)
O=C(C[C@H]1C/C=C\C[C@H](NC(=O)OCC2c3ccccc3-c3ccccc32)C(=O)OC[C@H]2CCCN2C1=O)NCCO	none
O=C(COc1ccc([N+](=O)[O-])cc1)N/N=C/c1cc([N+](=O)[O-])ccc1N1CCOCC1	ELG1 repair inh 18µM
Cc1ccc(NC(=O)C(Cc2ccccc2)N2Cc3ccccc3C2=O)cc1Cl (configuration not stated)	none (no result: ELG1 repair inh, IL-2 act, BRCA1 expr act)
